Screening results (PubChem)
Most compounds without a hit are left out; they make up all but 9.3% or so of the library.
SMN2 splice enh = SMN2 splice variant enhancement; HEK293 SMN2-luciferase splicing reporter, luminescence, 30-36 h; Potency, µM (titrated, usually from 46.1 µM), most hits filed as activators; actives 2.8% (n = 210,000); AID 1458; also: nearly all actives have a fitted effect of over 55% in size
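HEK293 cells carry an SMN2 minigene-luciferase reporter in which exon 7 inclusion puts luciferase in frame. Cells were seeded at 2000 cells/well, attached for 10-12 hours, then exposed to compounds for 30-36 hours at 37C before ONE-Glo luminescence.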
NPC1 prom act = activators of NPC1 promoter | Huh7 NPC1 promoter luciferase reporter, 24 h | Potency, µM (series often up to 9.22 µM), actives largely listed as activators | actives 2.4% (n = 320,000) | AID 485313; also: nearly all actives have a fitted effect of over 60% in size
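Cells: Huh7 expressing luciferase under the NPC1 promoter, 1500/well. Seeded 2 h, compound added, incubated 24 h at 37 °C. Luciferase reagent, 10 min ambient, then luminescence.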
FLuc modulator = firefly luciferase modulation, counter-screen for miR-21 project | P08659 | purified FLuc, Km substrates, luminescence inhibition | Potency, µM (series often up to 57.5 µM), hits mostly inhibitors | actives 6.9% (n = 360,000); also: nearly all actives have a fitted effect of over 55% in size
Target sequence (P08659 whole entry, looked up): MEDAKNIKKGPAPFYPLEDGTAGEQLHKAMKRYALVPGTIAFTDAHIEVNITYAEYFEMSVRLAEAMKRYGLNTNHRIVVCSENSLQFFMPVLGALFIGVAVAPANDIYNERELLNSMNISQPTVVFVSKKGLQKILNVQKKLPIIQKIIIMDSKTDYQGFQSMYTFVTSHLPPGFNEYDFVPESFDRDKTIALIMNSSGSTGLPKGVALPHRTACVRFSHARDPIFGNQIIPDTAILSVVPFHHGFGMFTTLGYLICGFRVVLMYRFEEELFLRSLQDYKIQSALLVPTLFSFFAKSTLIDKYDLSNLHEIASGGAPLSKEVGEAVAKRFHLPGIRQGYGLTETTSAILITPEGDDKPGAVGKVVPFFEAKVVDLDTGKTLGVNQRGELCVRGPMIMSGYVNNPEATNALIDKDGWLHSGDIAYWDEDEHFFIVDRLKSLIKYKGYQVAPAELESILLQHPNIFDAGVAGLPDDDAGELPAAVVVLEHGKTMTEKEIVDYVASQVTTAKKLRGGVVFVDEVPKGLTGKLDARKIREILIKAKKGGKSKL
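Biochemical qHTS of compounds, final roughly 60 µM downward over six points, against 10 nM purified firefly luciferase using Km concentrations of substrates (10 uM D-luciferin, 10 uM ATP) in Tris acetate pH 7.5 buffer; luminescence output.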
ELG1 DNA repair = inhibitors of ELG1-dependent DNA repair in HEK293T cells; HEK293T ELG1-luciferase reporter, luminescence, 16 h; DNA damage induced by 5-fluorouridine; Potency, µM (top dose mostly 46.1 µM), usual class: inhibitors; actives 2.3% (n = 330,000); AID 504467; also: nearly all actives have a fitted effect of over 55% in size
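Luminescence from the luciferase reporter, measured 30 min after ONE-Glo reagent at room temperature, was the read-out. Beforehand, 2,000 cells per well were exposed for 16 hr at 37 °C to 5-fluorouridine together with compound or vehicle.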
Rab9 promoter act = activators of Rab9 promoter. Potency, µM (series often up to 9.22 µM), most hits filed as activators. actives 2.8% (n = 320,000). AID 485297. Huh7 Rab9 promoter-luciferase reporter, luminescence, 24 h; also: nearly all actives have a fitted effect of over 60% in size
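Luminescence read-out: Huh7 cells stably expressing Rab9-luciferase, treated 24 h with compound at 37 °C, then lysed with luciferase reagent for 10 min at ambient before reading.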
ELG1 genotoxic = inducers of genotoxicity in HEK293T ELG1-luciferase cells. HEK293T ELG1-luciferase reporter, luminescence, 16 h. Potency, µM (doses to about 46 µM), actives largely listed as activators. actives 1.3% (n = 330,000); also: nearly all actives have a fitted effect of over 60% in size
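Reporter readout depends on ELG1 protein level, which increases with genetic stress. After 16 hr compound exposure at 37 °C, luciferase activity was quantified using ONE-Glo.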
Numbers stand for hits. Calls follow the shape of the dose curve; as a rule, active = well fitted curve in the direction sought with a large enough effect; inconclusive = small, poorly fitted or top-dose-only effect, or another doubt; inactive = no such curve, though single readings can be large; an effect the other way counts as inactive or inconclusive.

How did C(=N\Nc1ccc2ccccc2n1)/c1ccc2c(c1)OCCO2 do in these assays?
SMN2 splice enh: inactive; NPC1 prom act: inactive; FLuc modulator: 0.067µM; ELG1 DNA repair: inconclusive; Rab9 promoter act: inactive; ELG1 genotoxic: inconclusive

How did CC/C(=N\NC(=O)c1nnn(-c2nonc2N)c1CN(C)c1ccccc1)c1ccccc1 do in these assays?
NPC1 prom act: inactive; FLuc modulator: inactive; ELG1 DNA repair: inactive; Rab9 promoter act: inactive; ELG1 genotoxic: inactive

How did COC(=O)c1cc(C(=O)OCC(=O)NC(=O)NCc2ccccc2)cc([N+](=O)[O-])c1 do in these assays?
NPC1 prom act: inactive; FLuc modulator: inactive; ELG1 DNA repair: inactive; Rab9 promoter act: inactive; ELG1 genotoxic: inactive

How did O=C(NCCc1ccccc1)c1cccc(Br)c1 do in these assays?
NPC1 prom act: 3.55µM; FLuc modulator: 21.3µM; ELG1 DNA repair: inconclusive; Rab9 promoter act: 2µM; ELG1 genotoxic: inconclusive

How did O=C(Nc1ccccc1)OCCN1CCN(Cc2ccccc2)CCC1=O do in these assays?
SMN2 splice enh: inactive; NPC1 prom act: inactive; FLuc modulator: inactive; ELG1 DNA repair: inactive; Rab9 promoter act: inactive; ELG1 genotoxic: inactive

What do the screens show for `CC(O)CNc1nc2sc3c(c2c(=O)n1CCc1ccccc1)CCCCC3` (configuration not stated)?
SMN2 splice enh: inactive; NPC1 prom act: inactive; FLuc modulator: inconclusive; ELG1 DNA repair: inactive; Rab9 promoter act: inactive; ELG1 genotoxic: inactive

Results for Cc1ccc(SCc2cc(=O)n(C)[nH]2)cc1 ?
SMN2 splice enh: inactive; NPC1 prom act: inactive; FLuc modulator: inconclusive; ELG1 DNA repair: inactive; Rab9 promoter act: inactive; ELG1 genotoxic: inactive

What do the screens show for `CC1CC1C(=O)N(C)CC(=O)Nc1ccccc1Br` (configuration not stated)?
ELG1 DNA repair: inactive; ELG1 genotoxic: inactive

How did CC(C)(C)NC(=O)CN(CCN1CCOCC1)C(=O)CNS(=O)(=O)c1ccccc1 do in these assays?
NPC1 prom act: inactive; FLuc modulator: inactive; ELG1 DNA repair: inactive; Rab9 promoter act: inactive; ELG1 genotoxic: inactive

Results for O=C(c1cccs1)N1CCN=C1SCc1ccc(F)cc1 ?
NPC1 prom act: inactive; FLuc modulator: inactive; ELG1 DNA repair: inactive; Rab9 promoter act: inactive; ELG1 genotoxic: inactive

Results for COCCn1c(=O)c(C)nc2cnc(N3CCNCC3)nc21 ?
SMN2 splice enh: inactive

What do the screens show for `O=C(NCCCn1ccnc1)c1ccc(-c2cccc(Cl)c2Cl)o1`?
ELG1 DNA repair: inactive; ELG1 genotoxic: inactive

What do the screens show for `CCOC(=O)C1=CNS(=O)(=O)NC1c1ccc(C)cc1` (configuration not stated)?
ELG1 DNA repair: inactive; ELG1 genotoxic: inactive

What do the screens show for `COCCNS(=O)(=O)c1ccc(C)c(C)c1C`?
SMN2 splice enh: inactive; NPC1 prom act: inactive; FLuc modulator: inactive; ELG1 DNA repair: inactive; Rab9 promoter act: inactive; ELG1 genotoxic: inactive

Results for O=C(Nc1cc2c(cc1Br)OCCCO2)c1ccccc1 ?
SMN2 splice enh: 16µM; NPC1 prom act: 3.5µM; FLuc modulator: 13µM; ELG1 DNA repair: inconclusive; Rab9 promoter act: 4µM; ELG1 genotoxic: inconclusive

What do the screens show for `CCOc1ccc(NC(=S)N(CCN2CCOCC2)Cc2cc3cc4c(cc3[nH]c2=O)OCO4)cc1`?
NPC1 prom act: inactive; FLuc modulator: inactive; ELG1 DNA repair: 21µM; Rab9 promoter act: inactive; ELG1 genotoxic: inactive

What do the screens show for `COc1ccc(CC(=O)Nc2cccc(-c3nnc(-c4ccccc4)o3)c2)cc1OC`?
SMN2 splice enh: inactive; NPC1 prom act: inactive; FLuc modulator: inconclusive; ELG1 DNA repair: 5.01µM; Rab9 promoter act: inactive; ELG1 genotoxic: inactive

What do the screens show for `CC1(C)CC(=O)c2sc(NC(=O)c3cccs3)nc2C1`?
SMN2 splice enh: 2.2µM; NPC1 prom act: inconclusive; FLuc modulator: 0.76µM; ELG1 DNA repair: inconclusive; Rab9 promoter act: 0.5µM; ELG1 genotoxic: inconclusive

How did Cc1cccc(-n2nnc(C(=O)NCc3ccc4c(c3)OCO4)c2N)c1 do in these assays?
SMN2 splice enh: inactive; NPC1 prom act: inactive; FLuc modulator: inactive; ELG1 DNA repair: inactive; Rab9 promoter act: inactive; ELG1 genotoxic: inactive

What do the screens show for `O=C(Nc1ccc(Br)cc1)N1CCc2ccccc2C1`?
NPC1 prom act: 2.8µM; FLuc modulator: 11µM; ELG1 DNA repair: inconclusive; Rab9 promoter act: 2.8µM; ELG1 genotoxic: inconclusive

How did O=C(C1CCN(S(=O)(=O)c2ccc(Cl)c(C(F)(F)F)c2)CC1)N1CCC1 do in these assays?
NPC1 prom act: inactive; FLuc modulator: inactive; ELG1 DNA repair: inconclusive; Rab9 promoter act: inactive; ELG1 genotoxic: inactive

What do the screens show for `COCCNc1oc(/C=C/c2ccccc2)nc1C#N`?
NPC1 prom act: inconclusive; FLuc modulator: 11µM; ELG1 DNA repair: inconclusive; Rab9 promoter act: 3.5µM; ELG1 genotoxic: 18µM

What do the screens show for `CCCCn1c(N)c(N(CCC(C)C)C(=O)c2ccccc2-n2cnnn2)c(=O)[nH]c1=O`?
NPC1 prom act: inactive; FLuc modulator: inactive; ELG1 DNA repair: inactive; Rab9 promoter act: inactive; ELG1 genotoxic: inactive

What do the screens show for `O=c1[nH]c2ccccc2nc1CCc1ccccc1`?
SMN2 splice enh: inconclusive; NPC1 prom act: inconclusive; FLuc modulator: inactive; ELG1 DNA repair: inconclusive; Rab9 promoter act: 3.2µM; ELG1 genotoxic: inconclusive

Results for CCCCNC(=O)Nc1ccccc1C(=O)Nc1ccc(OC)cc1 ?
SMN2 splice enh: inactive; NPC1 prom act: inactive; FLuc modulator: 11µM; ELG1 DNA repair: inconclusive; Rab9 promoter act: inactive; ELG1 genotoxic: inactive

Results for N#C/C(=C/c1ccc(N2CCCCC2)cc1)c1cccc(F)c1 ?
SMN2 splice enh: inconclusive; NPC1 prom act: 4µM; FLuc modulator: 5.4µM; ELG1 DNA repair: inconclusive; Rab9 promoter act: 3.2µM; ELG1 genotoxic: 18µM

How did N#C/C(=C\c1cccc(O)c1)c1nc2ccccc2o1 do in these assays?
NPC1 prom act: inactive; FLuc modulator: 8.5µM; ELG1 DNA repair: inactive; Rab9 promoter act: inactive; ELG1 genotoxic: inactive

What do the screens show for `COc1cccc(NC(=O)C(=O)NCc2ccncc2)c1`?
SMN2 splice enh: 13µM; NPC1 prom act: inactive; FLuc modulator: 19µM; ELG1 DNA repair: inconclusive; Rab9 promoter act: inconclusive; ELG1 genotoxic: inconclusive

How did CCc1ccc(/C=C2\SC(=S)N(CCC(=O)NCCCN3CCOCC3)C2=O)cc1 do in these assays?
NPC1 prom act: inactive; FLuc modulator: 6.7µM; ELG1 DNA repair: inactive; Rab9 promoter act: inactive; ELG1 genotoxic: inactive

What do the screens show for `Cc1cccc(C(=O)NCCNC(=O)c2ccco2)c1`?
NPC1 prom act: inactive; FLuc modulator: inactive; ELG1 DNA repair: inactive; Rab9 promoter act: inactive; ELG1 genotoxic: inactive

What do the screens show for `Cn1c(=O)n(C)c2cc(NC(=O)c3ccccc3NS(C)(=O)=O)ccc21`?
NPC1 prom act: inactive; FLuc modulator: 27µM; ELG1 DNA repair: inconclusive; Rab9 promoter act: inactive; ELG1 genotoxic: inactive
